Experimental data reported in PubChem BioAssay (NCI).
Compounds without any hit were thinned out: in the full panel of roughly 79,000, 15% have a hit. A number with no mark means an inactive call. The source made the active and inactive calls. No stated cut-off is given here; in the data, active means growth inhibition above about 70%; inactive means the rest.

What was measured:
[1] = NCI Yeast Anticancer Drug Screen. Data for the rad50 strain (AID 155);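 further: 0% = growth of vehicle-only cultures of the same strain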; settings: S. cerevisiae rad50 strain growth inhibition, active compounds read high
Procedure, shortened: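 Inhibition values express reduced yeast growth in compound-treated cultures relative to vehicle-treated controls.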

[2] = NCI Yeast Anticancer Drug Screen. Data for the mec2-1 strain (AID 157); settings: S. cerevisiae mec2-1 strain, active compounds read high
Procedure, shortened: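 Readout is yeast growth inhibition, normalised to vehicle-treated controls, in the mec2-1 strain exposed to compound.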

[3] = NCI Yeast Anticancer Drug Screen. Data for the sgs1 mgt1 strain (AID 161);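 further: 0% = growth of cultures given vehicle only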; settings: S. cerevisiae sgs1 mgt1 strain, active compounds read high
Procedure, shortened: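 Growth of a repair-deficient yeast mutant was monitored after compound treatment and expressed as inhibition relative to vehicle-treated cultures.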

[4] = NCI Yeast Anticancer Drug Screen. Data for the cln2 rad14 strain (AID 165);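 further: 0% = growth equal to vehicle treated cultures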; settings: S. cerevisiae cln2 rad14 strain, active compounds read high
Procedure, shortened: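 Relative to vehicle controls, growth inhibition of compound-treated cln2 rad14 yeast was recorded.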

[5] = NCI Yeast Anticancer Drug Screen. Data for the bub3 strain (AID 167); settings: S. cerevisiae bub3 mutant strain, active compounds read high
Procedure, shortened: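 Steps: expose the mutant yeast strain to compound; grow alongside vehicle-treated cultures; measure growth; express inhibition against the vehicle cultures.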

[6] = NCI Yeast Anticancer Drug Screen. Data for the mlh1 rad18 strain (AID 175); settings: S. cerevisiae mlh1 rad18 strain growth inhibition, active compounds read high
Procedure, shortened: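 Test agents were incubated with a yeast strain of defined genotype (DNA damage repair defect). Inhibition of growth was derived by comparison with vehicle-exposed cultures.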

[7] = at 5.0 µM (retest, dose inferred, filed as 0.5)
[8] = at 50.0 µM (retest, dose inferred, filed as 5.0)

Row | Compound | growth inhibition [1, 7] | growth inhibition [1, 8] | growth inhibition ([1]; at 50.0 µM) | growth inhibition [2, 7] [%] | growth inhibition [2, 8] | growth inhibition ([2]; at 50.0 µM) | growth inhibition [3, 7] | growth inhibition [3, 8] | growth inhibition ([3]; at 50.0 µM) | growth inhibition [4, 7] | growth inhibition [4, 8] | growth inhibition ([4]; at 50.0 µM) | growth inhibition [5, 7] | growth inhibition [5, 8] | growth inhibition ([5]; at 50.0 µM) | growth inhibition [6, 7] | growth inhibition [6, 8] | growth inhibition ([6]; at 50.0 µM)
1 | CC1=C(C(=O)Nc2ccccc2)C(c2ccc(C(C)C)cc2)C(C(=O)Nc2ccccc2)=C(C)N1 | 0% | 94% (active) | 97.5% (active) | -3 | 91% (active) | 94.6% (active) | 0% | 94% (active) | 47.6% | -13% | 94% (active) | 90.8% (active) | 2% | 93% (active) | 91% (active) | -3% | 90% (active) | 96.2% (active)
2 | CCN(CC)CCNc1ccc(C)c2sc3c(OC)cccc3c(=O)c12 | 1% | 22% | 74.6% (active) | -1 | 4% | 9.75% | -3% | 22% | 25.6% | -2% | 8% | -2.4% | -1% | 11% | 23.4% | -5% | 36% | 11.8%
3 | CCC[CH2][Sn]([CH2]CCC)([O]C(=O)Cc1ccc(F)cc1)[O]C(=O)Cc1ccc(F)cc1 | 27% | 27% | 86.7% (active) | 30 | 30% | 81.5% (active) | 27% | 27% | 83.3% (active) | 16% | 16% | 78.1% (active) | 21% | 21% | 76% (active) | 14% | 14% | 76.2% (active)
4 | O=C(N=Nc1c(O)[nH]c2ccccc12)C(O)(c1ccccc1)c1ccccc1 | 18% | 32% | -6.25% | 19 | 32% | -8.75% | 21% | 82% (active) | 80.7% (active) | 26% | 27% | 35.5% | 12% | 38% | 25.9% | 29% | 38% | 29.1%
5 | Cc1ccccc1C(=O)c1ccc(O)c2ccccc12 | -6% | 90% (active) | 99.4% (active) | 4 | 82% (active) | 94.5% (active) | 9% | 94% (active) | 64.3% | -10% | 65% | 29.3% | 4% | 71% (active) | 55.2% | 32% | 94% (active) | 99.4% (active)
6 | Cc1cc(N/N=C/c2ccc([N+](=O)[O-])o2)c2cc3c(cc2n1)OCO3 | 23% | 99% (active) | 96.7% (active) | 16 | 100% (active) | 92.3% (active) | 33% | 99% (active) | 97.5% (active) | 4% | 99% (active) | 92.7% (active) | 8% | 99% (active) | 90.5% (active) | 23% | 99% (active) | 95.3% (active)
7 | COc1ccc(C(=O)CCc2c[nH]c3ccccc23)c(O)c1 | 2% | 43% | -1.85% | -9 | 22% | 13.8% | 11% | 46% | 36% | 22% | 72% (active) | 14.2% | 12% | 79% (active) | 23.5% | -9% | 79% (active) | -13.3%
8 | COC(=O)N1C2C=CC(=O)C(C=C2)N1C(=O)OC (configuration not stated) | -3% | 30% | 33.9% | 2 | 38% | 53.2% | 0% | 58% | 47% | 1% | 23% | 36.4% | -1% | 34% | 60.6% | 18% | 79% (active) | 85% (active)
9 | Cc1cccc(NC(=O)Oc2ccc(Cl)c3cccnc23)c1 | 75% (active) | 99% (active) | 88.5% (active) | 57 | 99% (active) | 88.7% (active) | 97% (active) | 99% (active) | 91.8% (active) | 95% (active) | 99% (active) | 89.9% (active) | 82% (active) | 67% | 85.5% (active) | 72% (active) | 99% (active) | 88.8% (active)
